Data on four compounds can be found in PubChem BioAssay (EPA / NIEHS).

A short description of assay [1]: ATG_CRE_CIS: Attagene CIS-FACTORIAL HepG2 Assay for human cAMP Responsive Element (CRE) binding protein 3 (AID 2282926). Conditions: HepG2 CRE cis-reporter, Attagene multiplexed mRNA; actives raise or lower the signal. The method in brief: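 Assay format: transient reporter transfection of HepG2, 24 h treatment, total RNA isolation with DNase I step. Reporter abundance read by fluorescence after PCR and capillary separation; DMSO-normalised gain or loss fitting.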

Assay [2] deals with CCAAT/enhancer-binding protein beta (Homo sapiens) (UniProt P17676). Put plainly: ATG_C_EBP_CIS: Attagene CIS-FACTORIAL HepG2 Assay for human CCAAT/Enhancer Binding Protein (C/EBP) beta (AID 2282927). The note with it: HepG2 Attagene cis-factorial transcription factor reporter; actives raise or lower the signal. The gist of the method: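 Following a 24 h incubation with test chemical, transfected HepG2 cells yielded RNA whose reporter transcripts were quantified by RT-PCR and fluorescent capillary electrophoresis, with DMSO serving as baseline for bidirectional fitting.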
Chain of CCAAT/enhancer-binding protein beta (Homo sapiens) (P17676 whole entry, looked up): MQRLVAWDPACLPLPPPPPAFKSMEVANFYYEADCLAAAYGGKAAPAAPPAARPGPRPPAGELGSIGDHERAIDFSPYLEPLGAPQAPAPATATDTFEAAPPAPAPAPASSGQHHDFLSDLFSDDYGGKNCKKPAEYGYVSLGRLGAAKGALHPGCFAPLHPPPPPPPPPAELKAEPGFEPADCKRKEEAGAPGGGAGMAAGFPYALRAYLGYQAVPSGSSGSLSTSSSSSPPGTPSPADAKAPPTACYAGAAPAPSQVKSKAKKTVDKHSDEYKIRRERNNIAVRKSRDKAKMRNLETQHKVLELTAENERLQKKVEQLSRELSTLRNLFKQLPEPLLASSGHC

A short description of assay [3]: ATG_CMV_CIS: Attagene CIS-FACTORIAL HepG2 Assay for human CMV (Internal Marker) (AID 2282928).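 Note: endpoint acts as a background internal control marker rather than a target.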 The note with it: HepG2 CMV promoter reporter, transcription factor profiling; actives raise or lower the signal. The gist of the method: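 Fluorescence intensity of RT-PCR-derived reporter fragments, resolved by capillary electrophoresis, gives the signal. HepG2 liver cells bearing transfected cis-element reporters were treated 24 h; activity in either direction was fit relative to DMSO-treated controls.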

The nature of assay [4]: ATG_DR4_LXR_CIS: Attagene CIS-FACTORIAL HepG2 Assay for human Liver X Receptor (LXR), DR4 submotif (AID 2282929). The note with it: HepG2 Attagene DR4 cis-reporter, mRNA transcription; actives raise or lower the signal. The method in brief: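 Cells were transfected with multiple reporter transcription units, exposed to chemicals for 24 hours, then lysed for RNA. Reporter mRNA induction was measured by RT-PCR with capillary electrophoresis detection and fitted in both directions relative to DMSO.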

In assay [5] the target is Aryl hydrocarbon receptor (Homo sapiens) (UniProt P35869). Put plainly: ATG_Ahr_CIS: Attagene CIS-FACTORIAL HepG2 Assay for human Aryl Hydrocarbon Receptor (Ahr) (AID 2282930). Conditions: HepG2 AhR cis-factorial reporter transcription; actives raise or lower the signal. The gist of the method: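 Values derive from bidirectional fitting against DMSO negative control. Underlying signal: cis-element reporter mRNA in transiently transfected HepG2, harvested 24 h post-dose and measured by RT-PCR plus capillary electrophoresis.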
Chain of Aryl hydrocarbon receptor (Homo sapiens) (P35869 whole entry, looked up): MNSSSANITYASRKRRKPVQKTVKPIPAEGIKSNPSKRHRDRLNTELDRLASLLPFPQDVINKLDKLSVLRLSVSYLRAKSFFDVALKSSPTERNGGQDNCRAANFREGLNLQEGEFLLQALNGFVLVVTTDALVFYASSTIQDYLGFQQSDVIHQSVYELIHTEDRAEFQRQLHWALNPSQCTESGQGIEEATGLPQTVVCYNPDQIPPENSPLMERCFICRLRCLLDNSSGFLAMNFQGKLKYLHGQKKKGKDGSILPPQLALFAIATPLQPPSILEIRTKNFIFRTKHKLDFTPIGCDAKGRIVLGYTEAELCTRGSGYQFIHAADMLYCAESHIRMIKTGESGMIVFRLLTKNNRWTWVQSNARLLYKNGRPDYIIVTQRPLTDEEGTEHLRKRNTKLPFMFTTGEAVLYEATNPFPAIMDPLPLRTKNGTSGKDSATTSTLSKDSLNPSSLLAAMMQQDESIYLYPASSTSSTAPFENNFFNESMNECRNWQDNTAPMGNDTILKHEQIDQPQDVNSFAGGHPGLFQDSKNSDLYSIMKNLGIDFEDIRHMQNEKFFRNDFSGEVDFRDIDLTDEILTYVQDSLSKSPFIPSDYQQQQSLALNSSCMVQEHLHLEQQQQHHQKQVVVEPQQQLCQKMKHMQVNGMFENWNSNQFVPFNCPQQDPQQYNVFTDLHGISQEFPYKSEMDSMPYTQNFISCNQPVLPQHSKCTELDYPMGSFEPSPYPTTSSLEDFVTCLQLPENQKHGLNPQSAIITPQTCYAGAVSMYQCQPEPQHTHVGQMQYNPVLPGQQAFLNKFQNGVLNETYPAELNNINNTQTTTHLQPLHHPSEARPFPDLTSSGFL

Assay [6] in a line: ATG_AP_1_CIS: Attagene CIS-FACTORIAL HepG2 Assay for human Activator Protein 1 (AP-1) (AID 2282931). Conditions: HepG2 Attagene cis-factorial AP-1 reporter mRNA; actives raise or lower the signal. The method in brief:
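Endogenous transcription-factor activity in human HepG2 liver cells is read through a cis-promoter reporter transcript, sampled 24 h after dosing. Detection uses RT-PCR with capillary electrophoresis; values come from bidirectional fitting relative to DMSO.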

The nature of assay [7]: ATG_AP_2_CIS: Attagene CIS-FACTORIAL HepG2 Assay for human Activator Protein 2 (AP-2) (AID 2282932). The note with it: HepG2 AP-2 cis-reporter, Attagene transcription factor profiling; actives raise or lower the signal. The method in brief:
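Cells (HepG2) transfected with promoter-driven reporter constructs, treated 24 h. Total RNA reverse-transcribed, reporter cDNA PCR-amplified, FAM-labelled by primer extension, digested, resolved by capillary electrophoresis. Activity fitted both directions versus DMSO.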

Assay [8] can be described thus: ATG_BRE_CIS: Attagene CIS-FACTORIAL HepG2 Assay for human Bone Morphogenetic Protein (BMP) Response Element (BRE) (AID 2282933). Conditions: HepG2 BMP response element reporter, Attagene transcription factor profiling; actives raise or lower the signal. The method in brief:
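A HepG2 multiplex reporter system measured inducible reporter mRNA 24 h post-dosing. Detection: RT-PCR, 6-FAM primer extension, HpaI digestion, capillary electrophoresis. Activity fitted bidirectionally relative to DMSO.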

The target in assay [9] is Transcription factor E2F1 (Homo sapiens) (UniProt Q01094). Put plainly: ATG_E2F_CIS: Attagene CIS-FACTORIAL HepG2 Assay for human E2F Transcription Factor 1 (AID 2282935). Conditions: HepG2 Attagene cis-reporter, E2F reporter RNA transcripts; actives raise or lower the signal. The gist of the method:
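First, HepG2 cells were transfected with reporter transcription units. Next, they were dosed for 24 h. Then RNA was isolated, converted to cDNA, PCR-amplified, FAM-labeled, HpaI-digested and analyzed by capillary electrophoresis.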

Assay [10] is described as follows: ATG_E_Box_CIS: Attagene CIS-FACTORIAL HepG2 Assay for human Enhancer Box (E-box) (AID 2282936). Conditions: HepG2 E-box cis-reporter transcription, actives raise or lower the signal. The gist of the method:
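Endogenous transcription factor activity was sensed in human HepG2 liver cells through transfected cis-promoter reporter units. After 24 h of dosing, total RNA was reverse-transcribed and reporter cDNA resolved by capillary electrophoresis.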

The nature of assay [11]: ATG_M_61_CIS: Attagene CIS-FACTORIAL HepG2 Assay for M61 Transcription Factor (Internal Marker) (AID 2282937). The note with it: HepG2 Attagene CIS-FACTORIAL M61 internal marker reporter; actives raise or lower the signal. The gist of the method:
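Cells were transfected with reporter units under cis-regulatory promoters, treated with chemicals for 24 h, then lysed for RNA. Reporter transcripts were quantified by RT-PCR and capillary electrophoresis, and activity was fitted bidirectionally against DMSO.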

A short description of assay [12]: ATG_EGR_CIS: Attagene CIS-FACTORIAL HepG2 Assay for human Early Growth Response 1 (EGR1) (AID 2282938). The note with it: HepG2 Attagene CIS-FACTORIAL EGR reporter mRNA; actives raise or lower the signal. The gist of the method:
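Endogenous TF activity in HepG2 liver cells was gauged through cis-promoter reporter constructs transiently transfected. After 24 h dosing, reporter mRNA was quantified by RT-PCR and capillary electrophoresis, and curves fitted in both directions versus DMSO.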

The nature of assay [13]: ATG_M_19_CIS: Attagene CIS-FACTORIAL HepG2 Assay for M19 Transcription Factor (Internal Marker) (AID 2282939). The note with it: HepG2 Attagene CIS-FACTORIAL M19 internal marker reporter; actives raise or lower the signal. The method in brief: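 Chemical-treated HepG2 (24 h) with MRTU constructs; reporter transcripts detected by fluorescent RT-PCR fragment analysis on capillary electrophoresis. Internal background marker, DMSO as baseline.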

The nature of assay [14]: ATG_Ets_CIS: Attagene CIS-FACTORIAL HepG2 Assay for human Erythroblast Transformation Specific (ETS) (AID 2282941). The note with it: HepG2 ETS cis-reporter transcription, actives raise or lower the signal. The gist of the method: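 Multiplexed reporter transcript profiling: HepG2, 24 h treatment, total RNA to cDNA, PCR, 6-FAM labelling, HpaI cut, capillary electrophoresis. Gain- or loss-of-signal fitted against DMSO.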

The target of assay [15] is Hepatocyte nuclear factor 3-beta (Homo sapiens) (UniProt Q9Y261). Put plainly: ATG_FoxA2_CIS: Attagene CIS-FACTORIAL HepG2 Assay for human Forkhead box A2 (FOXA2) (AID 2282942). The note with it: HepG2 cis-reporter transcription factor activity, 24 h; actives raise or lower the signal. The gist of the method: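 Endogenous transcription factor activity was read in HepG2 cells carrying transiently transfected cis-promoter reporter units. After 24 h dosing, reporter mRNA was quantified by RT-PCR and capillary electrophoresis, and values fitted bidirectionally versus DMSO.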
Chain of Hepatocyte nuclear factor 3-beta (Homo sapiens) (Q9Y261 whole entry, looked up): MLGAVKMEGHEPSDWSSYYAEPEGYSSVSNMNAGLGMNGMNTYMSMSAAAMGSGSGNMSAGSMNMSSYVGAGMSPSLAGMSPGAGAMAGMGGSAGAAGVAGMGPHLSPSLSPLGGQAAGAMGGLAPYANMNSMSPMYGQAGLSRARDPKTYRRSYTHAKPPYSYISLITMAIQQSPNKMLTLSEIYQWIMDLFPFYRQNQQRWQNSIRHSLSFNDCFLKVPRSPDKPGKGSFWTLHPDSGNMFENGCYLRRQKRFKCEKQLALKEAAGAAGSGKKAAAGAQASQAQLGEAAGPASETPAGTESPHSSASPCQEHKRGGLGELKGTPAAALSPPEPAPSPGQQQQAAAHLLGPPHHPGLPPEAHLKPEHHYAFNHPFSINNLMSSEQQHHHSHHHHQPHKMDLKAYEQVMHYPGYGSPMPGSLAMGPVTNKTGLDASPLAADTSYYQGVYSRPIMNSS

Assay [16] in a line: ATG_GATA_CIS: Attagene CIS-FACTORIAL HepG2 Assay for human GATA Binding Protein (AID 2282944). Conditions: HepG2 GATA cis-element reporter, Attagene multiplex mRNA; actives raise or lower the signal. The gist of the method:
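Transfected cis-reporter HepG2 cells were treated with chemicals for 24 hours. Total RNA was then converted to cDNA, amplified with reporter-specific primers and analysed by fluorescent capillary electrophoresis, using DMSO-treated wells as baseline.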

Assay [17] can be described thus: ATG_GLI_CIS: Attagene CIS-FACTORIAL HepG2 Assay for human Zinc Finger Protein GLI1 (AID 2282945). Conditions: HepG2, Attagene cis-factorial reporter mRNA, GLI element; actives raise or lower the signal. The gist of the method:
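HepG2 cells transiently transfected with cis-promoter multiplexed reporter units report endogenous transcription factor activity. After 24 h chemical exposure, reporter mRNA was quantified by RT-PCR, 6-FAM labelling, HpaI digestion and capillary electrophoresis, with bidirectional fitting against DMSO.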

Assay [18] addresses Retinoic acid receptor alpha (Homo sapiens) (UniProt P10276). Put plainly: ATG_DR5_RAR_CIS: Attagene CIS-FACTORIAL HepG2 Assay for human Retinoic Acid Receptor Alpha (RARE), DR5 submotif (AID 2282934).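 For AC50: reporter responds to endogenous RAR alpha beta and gamma in HepG2 not RARA alone.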 The note with it: HepG2 Attagene cis-factorial RARE DR5 reporter, mRNA; actives raise or lower the signal. The method in brief:
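Endpoint fitted in both directions relative to DMSO as negative control. It reflects DR5 cis-element reporter mRNA induction in transiently transfected HepG2 cells, measured 24 h after dosing through RT-PCR and fluorescent capillary electrophoresis.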

Assay [19] is described as follows: ATG_ERE_CIS: Attagene CIS-FACTORIAL HepG2 Assay for Estrogen Response Element (ERE) (AID 2282940). Conditions: HepG2 ERE cis-reporter, Attagene RNA transcript; actives raise or lower the signal. The gist of the method:
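Human liver cells (HepG2) bearing transiently transfected, promoter-regulated reporter units were exposed 24 h. Reporter mRNA induction was detected by capillary electrophoresis of labelled RT-PCR products and fitted bidirectionally to DMSO.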

Assay [20] in a line: ATG_FoxO_CIS: Attagene CIS-FACTORIAL HepG2 Assay for human Forkhead box O (FoxO) (AID 2282943). Conditions: HepG2 Attagene cis-reporter, FoxO element, mRNA; actives raise or lower the signal. The gist of the method:
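Values reflect reporter mRNA induction or loss in HepG2 cells 24 h post-dosing, fitted bidirectionally with DMSO as negative control and baseline. Detection used RT-PCR and fluorescence capillary electrophoresis.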

Active and inactive are the calls of the source. Rule for the calls: active = hit-call score of the fitted dose curve at least 0.9, where 1 is the maximum; inactive = score below 0.9.

Chain of Transcription factor E2F1 (Homo sapiens) (Q01094 whole entry, looked up): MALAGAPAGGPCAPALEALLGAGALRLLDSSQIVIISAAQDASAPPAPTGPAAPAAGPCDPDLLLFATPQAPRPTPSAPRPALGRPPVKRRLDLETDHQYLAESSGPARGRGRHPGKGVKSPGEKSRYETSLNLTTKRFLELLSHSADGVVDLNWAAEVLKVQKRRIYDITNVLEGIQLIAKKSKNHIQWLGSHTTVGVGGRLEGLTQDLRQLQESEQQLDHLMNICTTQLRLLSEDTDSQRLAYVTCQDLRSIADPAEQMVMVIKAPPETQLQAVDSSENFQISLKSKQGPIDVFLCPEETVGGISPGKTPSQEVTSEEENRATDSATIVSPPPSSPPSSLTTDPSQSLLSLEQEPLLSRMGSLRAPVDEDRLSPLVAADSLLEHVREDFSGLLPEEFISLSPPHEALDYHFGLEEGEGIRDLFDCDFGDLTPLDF
Chain of Retinoic acid receptor alpha (Homo sapiens) (P10276 whole entry, looked up): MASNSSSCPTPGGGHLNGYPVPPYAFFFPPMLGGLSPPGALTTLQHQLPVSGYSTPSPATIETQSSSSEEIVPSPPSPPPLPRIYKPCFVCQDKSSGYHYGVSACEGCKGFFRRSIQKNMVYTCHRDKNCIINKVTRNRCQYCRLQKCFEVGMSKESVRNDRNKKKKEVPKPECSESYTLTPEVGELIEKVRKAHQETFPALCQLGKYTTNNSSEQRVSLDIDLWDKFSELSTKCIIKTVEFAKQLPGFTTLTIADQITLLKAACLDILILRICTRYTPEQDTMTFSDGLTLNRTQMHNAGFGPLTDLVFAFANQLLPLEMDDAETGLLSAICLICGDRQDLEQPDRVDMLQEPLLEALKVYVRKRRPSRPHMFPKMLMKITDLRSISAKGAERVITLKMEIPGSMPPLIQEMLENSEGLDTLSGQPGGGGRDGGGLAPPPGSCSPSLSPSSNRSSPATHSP

On to `C=C(C)[C@@H]1CC=C(C)C(=O)C1`, for which the compound was called inactive in [1], in [2], in assay [3], in assay [4], in assay [5] and in [6]. Besides, the outcome in [7], in [8], in [9], in [10], in [11] and in assay [12] was inactive. In addition, the call in assay [13], in assay [14], in [15], in assay [16] and in [17] was inactive.
Consider `Cc1[nH]c(=O)c(C#N)cc1-c1ccncc1`, for which the compound was called inactive in [1], in [2], in [5], in assay [6], in [7] and in [8]. Further, the call in assay [18], in assay [10], in assay [11], in assay [12], in assay [19] and in assay [14] was inactive. The result in assay [15], in assay [20], in assay [16] and in assay [17] was inactive. In addition, the concentration at half-maximal activity (AC50) in assay [3] is 24.3 µM (active); in assay [4] it was 26.6 µM (active).
On to `COc1ccc(COC(C)=O)cc1`, for which the result in assay [1], in assay [2], in assay [3], in [4], in [5] and in assay [6] was inactive. Also, the call in assay [7], in assay [8], in assay [18], in assay [9], in assay [10] and in [11] was inactive. The compound was called inactive in assay [14], in [15], in [20], in assay [16] and in assay [17].
As for `O=C(CS)OCCOC(=O)CS`, the outcome in assay [1], in assay [2], in assay [9], in [11], in assay [12] and in [13] was inactive. Besides, the compound was called inactive in [14], in assay [15], in [16] and in [17]. Also, the half-maximal activity concentration (AC50) in [3] was 72.7 µM (active); in assay [4], 49.1 µM (active); in [5], 24.9 µM (active); in assay [6], 58.7 µM (active); in assay [7], 100 µM (active); in assay [18], 27.5 µM (active). In assay [10], the AC50 was 58.7 µM (active).
